Drawing on PubChem BioAssay AID777 (Sanford-Burnham Center for Chemical Genomics, 2007), this text covers inhibition for 64 compounds.

Out of some 96,000 compounds screened, about 19,000 (20%) were called active. These entries were drawn from the full list. A number with no mark means an inactive call.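 How the source made its calls: active means blocking of liver enzyme CYP2C9 beyond about 50% at 5 µM (limit read from the data); inactive means the rest.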

Cytochrome P450 2C9 (Homo sapiens), sequence (P11712 whole entry, looked up): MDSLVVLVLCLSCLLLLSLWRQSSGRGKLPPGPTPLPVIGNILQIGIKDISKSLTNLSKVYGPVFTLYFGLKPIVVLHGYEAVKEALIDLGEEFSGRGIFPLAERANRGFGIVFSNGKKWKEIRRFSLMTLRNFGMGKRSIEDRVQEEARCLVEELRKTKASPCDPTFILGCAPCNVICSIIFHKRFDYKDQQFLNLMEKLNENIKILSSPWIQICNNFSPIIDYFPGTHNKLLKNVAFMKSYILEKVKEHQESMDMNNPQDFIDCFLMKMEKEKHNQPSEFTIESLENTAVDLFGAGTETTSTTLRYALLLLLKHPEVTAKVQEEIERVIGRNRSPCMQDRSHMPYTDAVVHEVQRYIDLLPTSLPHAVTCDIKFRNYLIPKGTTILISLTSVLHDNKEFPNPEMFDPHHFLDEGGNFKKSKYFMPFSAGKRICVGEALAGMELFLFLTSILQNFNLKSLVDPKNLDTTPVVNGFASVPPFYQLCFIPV

The assay addresses Cytochrome P450 2C9 (Homo sapiens) (UniProt P11712). In words: blockers of cytochrome P450 2C9 activity – biochemical, luminescence, ADME assay, primary screen (AID 777). The conditions noted are these: CYP2C9 Supersomes, luciferin-H conversion, at 5 µM, hits give high values.
On to `O=C(c1ccccc1-c1ccccc1)N1CCOCC1`, for which the inhibition (as a rule, the drop in the measured response relative to a control, in per cent) was 5%.
In the case of `CCOC(=O)C1=C(C)NC(C)=C(C(=O)OCC)C1C1=COCCO1` it was 77.4% (active).
In the case of `COc1ccc(C(=O)Nc2ccccc2C(=O)N/N=C/c2ccc(O)c(OC)c2)cc1` it was 73.4% (active); in that of `COc1ccc(C2SCCN2S(=O)(=O)c2ccccc2)cc1OC` (centres undefined), -107%.
In the case of `O=S(=O)(NCc1cccnc1)c1ccc(Br)s1` it was 14.7%; in that of `COc1ccc(-n2cnc3cc(NCc4ccco4)ccc32)cc1`, 32.8%; in that of `O=C(CSc1ccccc1)Nc1ccc(NC(=O)c2ccco2)cc1`, 42.7%.
`O=C(Cn1cnc2c(nnn2-c2ccccc2)c1=O)N1CCC(Cc2ccccc2)CC1`: the inhibition was -30.4%.
In the case of `Cc1cccc(N(CC(=O)Nc2ccc(-c3nc4ccc(C)cc4s3)cc2)S(C)(=O)=O)c1` it was 6.7%; in that of `CC1(C)CC(=O)C(C=NCc2cccnc2)=C(O)C1`, -14.4%.
In the case of `COC(=O)c1ccccc1Oc1c(F)c(F)nc(N2CCOCC2)c1F` it was 45.2%; in that of `COCCCNC(=O)C1CC(=O)N(CCc2ccccc2)C1` (centres undefined), -3.7%.
As to `Cc1[nH]n(-c2ccccc2)c(=O)c1CCOC(=O)c1ccc(C(F)(F)F)cc1`, the inhibition was -11.8%.
In the case of `CCOC(=O)N1CCN(C(=O)CSc2nnc(-c3c[nH]c4ccccc34)n2CCOC)CC1` it was 14.7%; in that of `CCOC(=O)CSc1nnc(CNc2nc(-c3ccccc3)cs2)n1C`, -2.1%.
For the compound `CCCCCOC(=O)C1=C(C)Nc2nnnn2C1c1ccc(OC)c(OC)c1OC` (centres undefined), the inhibition is 56.5% (active).
In the case of `CC(Sc1nnc(Cc2ccc([N+](=O)[O-])cc2)o1)C(N)=O` (centres undefined) it was -1.5%; in that of `O=C(CN1C2CCC1CC(NC(=O)C1CC1)C2)NCc1ccccc1` (centres undefined), -10.9%; in that of `Cc1cc(NC(=O)/C=C/C(=O)N(c2ccccc2C)C(C(=O)NC2CCCC2)c2ccc(F)cc2)no1` (centres undefined), 25.2%.
In the case of `CCc1ccc(/C=N/NC(=O)c2ccc(OC3CCCC3)cc2)s1` it was -41.1%; in that of `S=c1[nH]nc(-c2ccco2)n1/N=C/c1ccc(Br)s1`, -24.6%.
As to `CC(C)CC[n+]1ccn(C2=C([O-])c3ccccc3C(=O)/C2=N\S(=O)(=O)c2ccccc2)c1`, the inhibition is 40.4%.
The figure for `O=C(C1CCN(S(=O)(=O)Cc2ccccc2)CC1)N1CCCc2ccccc21` is 51.8% (active); for `Nc1nonc1-c1noc(-c2ccc(Br)o2)n1` it is 2.6%; for `Cc1ccc(NC(=O)CN2CCc3ccccc3C2)cc1` it is 87.4% (active).
The figure for `CC(C)NS(=O)(=O)c1ccc(OCC(=O)Nc2ccc3c(c2)OCCO3)cc1` is 40.9%; for `Cn1cccc1C(=O)NC(=O)COC(=O)Cc1coc2ccc3ccccc3c12` it is -91.7%.
The figure for `O=C(O)c1ccc(NC(=O)C2CCCCC2)cc1` is -25.8%; for `NC(=O)COc1ccc(/C=N/NC(=O)C2CCCN2S(=O)(=O)c2ccc(Cl)cc2)cc1` (centres undefined) it is 67.3% (active).
As for `CCSC1(SCC)N=C(N)C2(C#N)C(c3ccccc3)NC(C)=CC12C#N` (centres undefined), the inhibition was 6.1%.
With `O=C(O)CCCCc1nc2ccccc2s1`, the inhibition is 2.4%.
As for `CNC(=O)/C(=C\C=C\c1ccccc1)NC(=O)c1ccc([N+](=O)[O-])cc1`, the inhibition was 22.2%.
The figure for `CCOc1ccc2cc(C#N)c(SCC(=O)OC)nc2c1` is 21.4%; for `O=C(Nc1cc(=O)[nH]c2ncnn12)c1ccccc1Cl` it is 5.6%; for `CCc1nnc(NS(=O)(=O)c2ccc(NS(=O)(=O)c3ccccc3)cc2)s1` it is 77.5% (active).
In the case of `COC(=O)Cc1cc(=O)n(-c2nc3ccccc3s2)[nH]1` it was 18.5%; in that of `OC(COc1ccc2c(c1)CCC2)CN1CCN(c2cccc(Cl)c2)CC1` (centres undefined), -14.4%.
`CC(=O)c1cc(NC(=O)c2ccccc2)c(=O)oc1/C=C/N(C)C`: the inhibition was 46.8%.
In the case of `COCCNC(=O)C(c1ccc(C)o1)N(Cc1cccs1)C(=O)c1snc(C(N)=O)c1N` (centres undefined), the inhibition was 3.7%.
In the case of `CC1(C)NC(=O)N(CCCCSc2ccc(Cl)cc2)C1=O` it was 85.8% (active); in that of `CC1CCC(N2CC(=O)N(Cc3ccc4c(c3)OCO4)C(c3ccc(F)cc3)C2=O)CC1` (centres undefined), 39.6%.
The figure for `CC(=O)c1ccc(OCCN2CCOCC2)cc1` is 9.9%.
In the case of `CCSc1ccccc1C(=O)NCc1ccc(OC)cc1` it was 53.8% (active).
Take `Cc1nn(CC(=O)Nc2nc3ccccc3s2)c(C)c1[N+](=O)[O-]`: the inhibition was 89.2% (active).
Turning to `COc1ncnc2c1N=C1CC(C)(C)CC(N)=C1S2`, the inhibition was 1.2%.
For `CN(Cc1nc2ccccc2c(=O)[nH]1)Cc1cc(=O)oc2ccc3ccccc3c12`, the inhibition was 34.3%.
In the case of `Cc1ccc(CNC(=O)CCNC(=O)Cn2ccc3ccccc3c2=O)cc1`, the inhibition is -18.8%.
In the case of `CCOc1ccc(N(CC(=O)NC2CCCCCC2)S(=O)(=O)c2c(C)[nH]c(=O)[nH]c2=O)cc1` it was 1.3%; in that of `O=C(Nc1ccccc1)c1cccnc1Nc1ccccc1`, 1.5%.
In the case of `Cn1ncc(Br)c1C(=O)NCc1cccs1` it was 1.5%.
In the case of `CCc1ccc(CNC(=O)C2CC(=O)N(CCc3ccc(C)cc3)C2)cc1` (centres undefined) it was 54.1% (active).
On to `CC(C)(C)n1nnc(CCc2nnn(C(C)(C)C)n2)n1`, for which the inhibition is 3.2%.
The figure for `COc1ccccc1OCCNc1cc(N2CCOCC2)ccc1[N+](=O)[O-]` is 55.8% (active); for `O=C(Cn1c(-c2ccccn2)nc2ccccc21)NCCN1CCOCC1` it is -10.5%; for `Cc1ccc(S(=O)(=O)NCC(=O)N(CC(=O)NC2CCCCC2)Cc2ccco2)cc1` it is 10.4%.
The figure for `CCOc1ccccc1NC(=O)C1CCN(S(=O)(=O)c2c(C)nn(C)c2C)CC1` is -30.6%; for `O=c1cc(CN2CCN(c3cccc(Cl)c3)CC2)c2cc3c(cc2o1)CCCC3` it is 58.6% (active).
Take `COc1ccc(C(C#N)N2N=C(C)CC2(C)C)cc1` (centres undefined): the inhibition was -2.1%.
In the case of `O=C(NC1CCCCC1)c1ccc2c(=O)n(CC3CCCO3)c(=O)[nH]c2c1` (centres undefined), the inhibition is -2.1%.
As for `COc1ccc(Cn2c(=O)sc3ccccc32)cc1OC`, the inhibition is 29.2%.
On to `CC(C)c1nc(-c2ccccn2)no1`, for which the inhibition is 3.9%.
The figure for `O=C(CN1C(=O)CSc2ncccc21)N1CCOCC1` is 41.4%; for `COc1ccc(S(=O)(=O)N2CCCC(C(=O)N3CCN(C)CC3)C2)cc1C` (centres undefined) it is -24%; for `Cc1c(Nc2cc(N3CCCC(C)C3)c3nonc3c2[N+](=O)[O-])c(=O)n(-c2ccccc2)n1C` (centres undefined) it is 41.4%.
